# Screens deposited in PubChem BioAssay by National Center for Advancing Translational Sciences (NCATS).
# Pf Dd2 growth – qHTS Primary assay for Inhibitors of Plasmodium falciparum Dd2 growth in vitro; P. falciparum Dd2 growth, SYBR Green, 72 h; Potency, µM (top dose mostly 28.9 µM), for inactives: at the highest dose activity, negative = inhibition, usual class: inhibitors; hit rate 4.3% among 120,000; AID 1347417, 2020; active means well fitted inhibition curve with a large enough effect;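 further: plate controls were DMSO vehicle for no effect and reference drug for full effect; nearly all actives have a fitted effect of over 65% in size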
#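 Readout: SYBR Green fluorescence, 485 nm excitation, 535 nm emission, after ~16 h lysis at 37C. Before that, Dd2-infected red cells (2.5% hematocrit) grew 72 h with compound, 29 uM top final concentration.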
# Active calls of the source: *; i = inactive; [ ] = remark or other dose. The entries come from a sample that favours hits as a whole. Potency means the concentration at half of the fitted maximal effect.
SMILES,Pf Dd2 growth
COC[C@H]1CCCN1C(=O)C[C@@H]1O[C@H](CNC(=O)C2CC2)[C@@H](O)[C@H]1O,22%[44.1 µM]
CN(C)c1ncnc2sc3c(c12)CCN(Cc1ccncc1)C3,i
Cc1ccc(-n2ncc3c(NC4CCCCCC4)ncnc32)cc1Cl,i
O=C(c1cn(CCCc2ccccc2)nn1)N1CCCC(c2ccccc2)CC1 (centres undefined),-10%
Cc1ccc(F)cc1S(=O)(=O)N1CCN(C2CCN(CCC(C)C)C2=O)CC1 (centres undefined),-22%
CCC(=O)Nc1ccc2nc(SCc3ccccc3)sc2c1,-28%
O=C(NCC1CCN(Cc2ccc(F)cc2)CC1)c1cc2ccc3cccnc3c2[nH]1,7.1µM*
CC(C)(C)C(=O)Nc1nc2c(s1)C[C@@H]1[C@](C)(CO)[C@H](O)CC[C@@]1(C)[C@@H]2CC(=O)Nc1cccc(O)c1,8.9µM*
CN1Cc2ncnc(NCCc3ccccc3)c2CN(C2CCC2)C1=O,i
CCCC(=O)N1CCN(C2CCN(CCOC)C2=O)CC1 (centres undefined),21%
COc1ccc(OC)c(S(=O)(=O)N2CCC(Oc3ccccc3-c3nc(C)no3)C2)c1 (centres undefined),-11%
CCC(=O)N1CCc2ccc(C(=O)N3CCCCC3)cc21,i
COc1ccc(C(=O)NC2CCN(C(=O)N3CC4CC(C3)[C@H]3CCCC(=O)N3C4)CC2)c(OC)n1 (some centres undefined),5µM*
Cc1ccc(S(=O)(=O)Nc2ccc3nc(-c4ccc(F)cc4)oc3c2)cc1,33%
CCOc1ccc(C2c3c(oc4cc(C)c(C)cc4c3=O)C(=O)N2c2ccccn2)cc1 (centres undefined),-8%
O=C(Nc1ccc(-c2nnc3n2CCCC3)cc1)c1ccc(Cl)cc1,5µM*
CCCCN(CCCC)CCCNC(=O)Cn1cc2c(n1)-c1c(oc(C(=O)N3CCCC3)c1C)CC2,11µM*
COc1ccc(NC(=O)C2(Cc3ccccc3)CCCCC(=O)N2)c(OC)c1 (centres undefined),i
CCOC(=O)c1ccc(NC(=O)C2CCCN(c3ccc(Sc4ccc(C)cc4)nn3)C2)cc1 (centres undefined),5.6µM*
CCN(CC)[C@H]1[C@@H]2OC[C@@H](O2)[C@@H](NCc2ccc(N(C)C)cc2)[C@@H]1O,i
CC1CCC2(CC1)NC(=O)N(CC(=O)NC(C)CCc1ccccc1)C2=O (centres undefined),-4%
Cc1cc(C)c2c(=O)cc(CSCC(=O)Nc3nnc(C)s3)[nH]c2c1,-1%
COCCNC(=O)c1nc(-c2cccc(C(F)(F)F)c2)c2cnccn12,10µM*
CN1CC(=O)N(c2cccnc2)Cc2c(NC3CCC3)ncnc21,10%[44.1 µM]
COc1ccccc1NC(=O)N1CCc2cc(OC)c(OC)cc2C1CNC(C)=O (centres undefined),9%
SMILES,Pf Dd2 growth
CS(=O)(=O)NC[C@H]1OC[C@@H](NCc2cccnc2)[C@@H]1O,12%[44.1 µM]
CCCNC(=O)[C@H]1CCC[C@H]1NC(=O)c1ccncc1,13%
COCCNC(=O)C1(C)CN(Cc2ccccc2)Cc2ccc(Nc3ccccc3)nc21 (centres undefined),0%[44.1 µM]
Cc1ccc(C)c(NC(=O)c2nnn(CC(=O)Nc3cccc(C)c3C)c2N)c1,2%
CCOC(=O)c1ccc(NC(=O)c2c(NCc3cccs3)sc3c2CCCCC3)cc1,10µM*
CC(C)CN1CC2(CCN(C(=O)c3ccc(-n4cnnc4)cc3)CC2)CC1=O,-26%
O=C(Nc1cccc(-c2nc3ccccc3[nH]2)c1)c1ccccc1F,-16%
CC(Oc1ccccc1)C(=O)Nc1ccccc1C(=O)OCc1cc(=O)n2nc(C(C)C)sc2n1 (centres undefined),i
Cc1nc2sccn2c(=O)c1S(=O)(=O)Nc1ccc(N2CCN(C)CC2)cc1,41%
O=C1CCN(C(=O)NC2CCCCC2)CCCC(c2nc(-c3cccnc3)no2)CCN1 (centres undefined),-19%
CCN1CCN(c2ncc3c(n2)CCN(Cc2cccc(F)c2F)C3)CC1,32%[5.79 µM]
O=C(Nc1ccc(F)c(F)c1)c1cc(S(=O)(=O)NC2CCCC2)ccc1F,22%
CC(=O)N1CCc2nn(CC(=O)Nc3ccc(F)cc3C)c(=O)cc2C1,9%
c1ccc2c(c1)COC1(CCNC1)CN2CC1CCCCC1 (centres undefined),13µM*
Cc1ccc(CN2C(=O)NC3(CCN(C(=O)c4ccncc4)CC3)C2=O)cc1,8%
O=C(Nc1cccc(C(F)(F)F)c1)c1cc2nc(-c3ccco3)cc(C(F)(F)Cl)n2n1,15%
COc1cccc(-c2ncc3c(n2)OCCN(Cc2ccc(F)cc2F)C3=O)c1,-21%[44.1 µM]
COc1ccc(-c2cnc([C@@H]3COCCN3Cc3ccncc3)[nH]2)cc1,i
CN1CCC(N2CCOC[C@H]2c2ncc(C(C)(C)C)[nH]2)CC1,9%[44.1 µM]
OC(c1cccc(C(F)(F)F)c1)c1nc(Nc2ccccc2)n[nH]1 (centres undefined),6%[44.1 µM]
O=C(NC1CCCC1)C1CCCCC(=O)N1Cc1ccccc1 (centres undefined),-1%
COC(=O)C(=O)N1CCN2C(=O)N(Cc3ccc(C)cc3)C[C@H]2C1,-12%[44.1 µM]
Cc1ccc2c(C)c(C(=O)N3CC(OCc4ccccc4F)C3)oc2c1,-7%
CN(Cc1ccc2c(c1)OCO2)Cc1cc2n(n1)CCNC2,0%
